# Assay outcomes (PubChem)
# SK-BR-3 tox 24h – SK-BR-3 proliferation inhibitors. SK-BR-3 viability, CellTiter-Glo ATP luminescence, 24 h; stronger effect = lower value. viability, % at 10 µM. 0.47% of 41,000 active. AID 847;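 active = viability at or below the median of all test compounds minus 3 SD, in both replicates if run twice, cut at about 45% in these data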;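 note: 100% = median untreated cell wells and 0% = median positive control drug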
# Jurkat viability – reduces viability or proliferation of Jurkat cells; Jurkat E6.1 viability, ATP luminescence, 48 h; inhibition, % at 4 µM; 1.2% of 56,000 active; AID 463;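 active = inhibition above the mean inhibition of all tested compounds plus 3 SD, cut at about 28% in these data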
# HER2 expr 66K – Her2 kinase expression inhibition. P04626. SKBR-3 HER2 protein level, AlphaScreen, 18-24 h; stronger effect = lower value. HER2 level % of control, % at 10 µM. 0.69% of 65,000 active;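 active = HER2 level under 5% of the carrier-only control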;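 note: 100% = DMSO carrier and 0% = 500 nM PU-H71 HSP90 inhibitor; lower value means stronger loss of Her2 protein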
# Target sequence (P04626 whole entry, looked up): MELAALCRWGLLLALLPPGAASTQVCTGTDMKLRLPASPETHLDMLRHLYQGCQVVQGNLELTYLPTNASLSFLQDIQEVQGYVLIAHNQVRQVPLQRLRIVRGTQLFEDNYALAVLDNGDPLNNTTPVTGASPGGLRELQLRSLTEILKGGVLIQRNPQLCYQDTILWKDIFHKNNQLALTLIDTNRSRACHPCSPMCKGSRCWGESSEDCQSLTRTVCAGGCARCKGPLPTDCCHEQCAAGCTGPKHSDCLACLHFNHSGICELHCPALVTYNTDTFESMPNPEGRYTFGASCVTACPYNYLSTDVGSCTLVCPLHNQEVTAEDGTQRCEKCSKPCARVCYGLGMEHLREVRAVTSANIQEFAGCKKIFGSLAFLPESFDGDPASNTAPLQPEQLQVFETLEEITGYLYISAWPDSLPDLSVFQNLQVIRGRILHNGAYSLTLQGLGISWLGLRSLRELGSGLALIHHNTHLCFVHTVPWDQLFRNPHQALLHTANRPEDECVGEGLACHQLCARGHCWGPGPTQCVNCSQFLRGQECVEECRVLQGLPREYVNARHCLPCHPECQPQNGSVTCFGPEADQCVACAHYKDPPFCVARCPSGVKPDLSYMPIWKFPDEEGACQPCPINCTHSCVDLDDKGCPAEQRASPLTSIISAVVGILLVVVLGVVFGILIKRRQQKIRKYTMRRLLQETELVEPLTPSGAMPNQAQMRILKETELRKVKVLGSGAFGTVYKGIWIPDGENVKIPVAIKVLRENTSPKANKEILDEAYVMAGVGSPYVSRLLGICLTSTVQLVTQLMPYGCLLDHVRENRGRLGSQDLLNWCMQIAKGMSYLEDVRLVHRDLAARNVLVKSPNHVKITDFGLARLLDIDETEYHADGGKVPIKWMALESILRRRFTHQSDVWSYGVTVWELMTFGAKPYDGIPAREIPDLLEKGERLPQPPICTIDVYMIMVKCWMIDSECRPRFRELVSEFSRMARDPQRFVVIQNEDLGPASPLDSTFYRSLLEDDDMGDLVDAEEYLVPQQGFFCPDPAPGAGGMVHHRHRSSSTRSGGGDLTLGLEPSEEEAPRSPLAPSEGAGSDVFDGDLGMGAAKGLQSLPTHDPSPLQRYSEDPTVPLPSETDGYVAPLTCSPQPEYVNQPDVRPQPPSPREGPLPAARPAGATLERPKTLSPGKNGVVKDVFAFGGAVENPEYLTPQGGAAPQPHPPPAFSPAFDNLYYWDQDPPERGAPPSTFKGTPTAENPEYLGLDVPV
# Starred values were filed as active, the others as inactive; . = no result given. The list is not random: actives were taken first. Their share in the collection is about 2%.
SMILES,SK-BR-3 tox 24h,Jurkat viability,HER2 expr 66K
Cn1c(=O)c2c(SCc3cccc(C(F)(F)F)c3)nc(-c3ccco3)nc2n(C)c1=O,.,2,-4.9*
Cc1c(C(=O)N2CCCc3ccccc32)oc2ccc(S(=O)(=O)N3CCOCC3)cc12,.,-2,92
Cc1nnc(SCC(=O)c2c(N)n(C)c(=O)n(C)c2=O)n1Cc1ccccc1,.,8,-33*
CN(CCCC(=O)Nc1ccncc1)S(=O)(=O)c1ccc(Cl)cc1,.,45*,102
CS(=O)(=O)N1CCC(C(=O)c2cccc(Cl)c2)CC1,102,-2,103
COc1ccccc1N=c1oc2cc(O)ccc2cc1C(=O)NCC1CCCO1 (configuration not stated),76,10,76
Cc1nc2ncnn2c(C)c1Cc1ccc(Cl)cc1F,.,-5,82
CCN1/C(=C/C(=O)c2ccco2)Sc2ccccc21,.,12,-0.5*
O=C(Nc1cccnc1)C1CCCN(S(=O)(=O)c2cccc3nsnc23)C1 (configuration not stated),100,3,85
CC1(C)CC(=O)CC(C)(C)N1OC(=O)c1ccncc1,93,1,93
O=C(Nc1ccc(O)c(C(=O)O)c1)c1ccc2c(c1)C(=O)N(CC1CCCO1)C2=O (configuration not stated),99,7,63
COC(=O)c1ccc(CC(=O)c2c(C)cc(O)cc2O)o1,98,-1,106
CCOC(=O)c1cnn(CCOC(=O)Cc2cccs2)c1NC(=O)Cc1cccs1,.,-3,97
COc1cc2nc(N3CCN(C(=O)c4ccco4)CC3)nc(N)c2cc1OC,44*,.,40
COc1ccccc1C1C=C(c2ccccc2)Nc2nnnn21 (configuration not stated),93,80*,41
Cc1nc(N2CCN(Cc3ccc4c(c3)OCO4)CC2)c2oc3ccccc3c2n1,74,.,40
COc1ccc(Cl)cc1NC(=O)c1nc2nc(C)cc(C(F)F)n2n1,.,8,88
COC(=O)/C=C/S(=O)(=O)c1ccc(NC(C)=O)cc1,2.1*,71*,-20*
NC(=O)C1CCCNC1 (configuration not stated),.,0,150
COc1cc(C2=NOC(C(=O)NCc3ccco3)C2)cc(OC)c1OC (configuration not stated),.,73*,120
O=C(CNC(=O)c1ccc(Cl)cc1)NCCCn1ccnc1,.,0,105
O=C1CC(c2ccc(Cl)c(Cl)c2)CC(O)=C1C=NCCN1CCNCC1 (configuration not stated),85,4,94
Cc1ccc(-c2noc(CCC(=O)N3CCCc4ccccc43)n2)cc1,68,0,108
CCOc1cc(C2c3c(n[nH]c3C)C(=O)N2c2ccc(Br)cc2)ccc1O (configuration not stated),37*,-3,91
CN=C1SC(CC(=O)Nc2cc(Cl)ccc2Cl)C(=O)N1C (configuration not stated),101,-6,.
SMILES,SK-BR-3 tox 24h,Jurkat viability,HER2 expr 66K
O=C(CN1C(=O)c2cccc3cccc1c23)Nc1cccnc1,82,.,95
Cn1c(=O)c2c(nc(NCCO)n2CCc2ccccc2)n(C)c1=O,89,32*,100
COc1cc(C2c3c(n[nH]c3C)C(=O)N2c2ccc(Br)cc2)ccc1O (configuration not stated),92,-4,98
CC1CCN(c2ccc(C(=O)O)cc2N)CC1,43*,0,84
COc1ccccc1NS(=O)(=O)c1cc(Cl)ccc1OC,.,-4,100
Cc1ccc2c(c1)[nH]c1c(N3CCN(Cc4ccccc4)CC3)ncnc12,64,34*,31
Oc1ccc(CNc2ccccc2F)c2cccnc12,.,3,62
Cc1conc1NC(c1cccs1)c1ccc2cccnc2c1O (configuration not stated),77,30*,49
O=C(CN1CCOCC1)N1CCN(C(=O)CN2CCOCC2)CC1,91,-6,109
CC1CCCCN1CCNC(=O)c1cnn2ccccc12 (configuration not stated),.,-10,109
CCOc1ccc(-c2n[nH]c(C)c2Oc2ccccc2OC)c(O)c1,77,6,86
CCCc1ccc(-c2ccc(F)c(N)c2)nc1,.,60*,77
Clc1ccc(CCNc2ncnc3nc[nH]c23)cc1,.,35*,91
C=CCSC1=C(C#N)C(c2ccc(OCC)cc2)CC(=O)N1 (configuration not stated),.,-2,66
Cc1[nH]c(=O)[nH]c(=O)c1S(=O)(=O)N1c2ccc(F)cc2CCC1C (configuration not stated),89,5,86
